Laboratory results: the supplement of paper PMC6555819

Tests used:
Assay in all cases: PBM binding z-score (relative to random genomic background probes); higher = stronger binding; sequences stand for … in GC…GCGATTGACAGCGTAGAATGAAGG
[1] = tested on: PPARg:RXRa DBDmut IVT, anti-RXR (DBD mutation: RXRa K156A/R161A, NR concentration 270 nM, RXRa partner concentration 90 nM)
Outline: (§1)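 The probes on custom Agilent 4×180K protein-binding microarrays were double-stranded, with 34-nt variable regions bearing direct-repeat seeds, single-nucleotide variants, half-site ablations and random human genomic background sequences. Incubation lasted 1 h with ligand-free nuclear receptor dimers in PBS pH 7.4, 2% milk, 0.02% Triton X-100, 1 mM DTT, 0.2 mg/mL BSA and 0.4 mg/ml salmon testes DNA. Antibodies against each partner (one per run) detected bound dimers, and fluorescence scans were regression-normalized. Binding z-scores take the random background probes as reference.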

[2] = tested on: PPARg:RXRa IVT, anti-PPARg (NR concentration 270 nM, RXRa partner concentration 90 nM)
Outline: as §1

[3] = tested on: PPARg DBDmut:RXRa IVT, anti-PPARg (DBD mutation: PPARg1 K132A/R137A, NR concentration 270 nM, RXRa partner concentration 90 nM)
Outline: as §1

[4] = tested on: PPARg DBDmut IVT, anti-PPARg (DBD mutation: PPARg1 K132A/R137A, NR concentration 270 nM)
Outline: as §1

[5] = tested on: PPARg homodimer (NR concentration 180 nM)
Outline: as §1

[6] = tested on: PXR:RXRa (NR concentration 270 nM, RXRa partner concentration 90 nM)
Outline: as §1

[7] = tested on: PXR homodimer (NR concentration 270 nM)
Outline: as §1

[8] = tested on: RARa:RXR (NR concentration 270 nM, RXRa partner concentration 90 nM)
Outline: as §1

[9] = tested on: RARa homodimer (NR concentration 270 nM)
Outline: as §1

[10] = tested on: RARb:RXRa (NR concentration 270 nM, RXRa partner concentration 90 nM)
Outline: as §1

[11] = tested on: RARb homodimer (NR concentration 270 nM)
Outline: as §1

[12] = tested on: RARg homodimer (NR concentration 270 nM)
Outline: as §1

[13] = tested on: RXRa DBDmut IVT, anti-RXR (DBD mutation: RXRa K156A/R161A, NR concentration 90 nM)
Outline: as §1

[14] = tested on: RXRa homodimer (NR concentration 180 nM)
Outline: as §1

[15] = tested on: THRa:RXRa (NR concentration 90 nM, RXRa partner concentration 90 nM)
Outline: as §1

[16] = tested on: THRa homodimer (NR concentration 90 nM)
Outline: as §1

[17] = tested on: VDR homodimer (NR concentration 270 nM)
Outline: as §1

[18] = tested on: VDR:RXRa (NR concentration 270 nM, RXRa partner concentration 90 nM)
Outline: as §1

Sequence | PBM binding z-score [1] | PBM binding z-score [2] | PBM binding z-score [3] | PBM binding z-score [4] | PBM binding z-score [5] | PBM binding z-score [6] | PBM binding z-score [7] | PBM binding z-score [8] | PBM binding z-score [9] | PBM binding z-score [10] | PBM binding z-score [11] | PBM binding z-score [12] | PBM binding z-score [13] | PBM binding z-score [14] | PBM binding z-score [15] | PBM binding z-score [16] | PBM binding z-score [17] | PBM binding z-score [18]
TATCCTAGGTCAGATCGGGCCAGTATACGCTATA | 2.51 | 3.41 | 1.32 | 1.4 | 1.11 | 1.82 | 0.14 | 1.8 | 0.0561 | 3.33 | 2.53 | 3.86 | 0.36 | 2.21 | 4.25 | 0.858 | 0.237 | –
ACTCGGAGGACAAACGTCAGAGCTACGCCAGTGA | -0.0796 | -0.507 | -0.617 | -0.00127 | -0.209 | -0.77 | -0.0928 | -0.299 | -0.122 | 0.951 | 0.0238 | 1.15 | 0.497 | -0.425 | 0.312 | -0.476 | -0.183 | –
ATCGAAATGTCGTGAGGTGAGTATACAGAAAGGC | -0.876 | 0.356 | 1.2 | 0.426 | -0.35 | -0.158 | -0.418 | 0.27 | -0.172 | 0.61 | 0.113 | 0.683 | -0.3 | 0.0827 | 1.74 | 1.16 | -0.224 | –
CAGCCTAGTTCAGGGCCAGTATAGGAGGAACGTT | -0.416 | -0.592 | -0.87 | -0.941 | -0.37 | -0.0793 | 0.431 | -0.13 | -0.131 | 1.05 | 0.7 | 0.665 | 0.532 | 0.15 | -0.00106 | -0.234 | 0.209 | –
TCTGCTGGGTCAACGATGGTCAGCTAATCTGCTA | 3.36 | 3.7 | 1.06 | 0.239 | 0.518 | 1.46 | -1.34 | 2.07 | -1.24 | 3.6 | 2.96 | 4.31 | 0.782 | 2.58 | 2.65 | -0.44 | -0.395 | 1.62
TGGCCTAGGTCATGCGGGCCAGTATAGTGTCGGC | 1.03 | 2.44 | -0.76 | -1.48 | 0.35 | 1.12 | -0.591 | 2.07 | -0.739 | 3.53 | 2.85 | 4.45 | -0.03 | 3.03 | 2.68 | 0.284 | 0.128 | –
CAAACTAGGTCAAAGGTCAAACTCGAGCCAACCA | 8.72 | 9.06 | 5.54 | 4.24 | 5.23 | 7.03 | 2.84 | 8.96 | 3.29 | 5.81 | 5.32 | 8.15 | 3.04 | 10.5 | 4.85 | 2.14 | 4.14 | –
GATACGGGGTCAGCTAGAGGCCAGAGTATGGAAA | 3.12 | 4.66 | 1.44 | 0.481 | 4.42 | 5.75 | 0.6 | 6.84 | 0.888 | 5.15 | 4.12 | 6.6 | 3.39 | 7.4 | 4.28 | 1.14 | 2.68 | –
CAAACTAGGTCAAGAGGTCAAACTCCGCTTCCCG | 8.21 | 8.74 | 4.72 | 2.13 | 6.57 | 6.37 | 4.12 | 8.15 | 2.88 | 5.41 | 5.81 | 7.93 | 3.21 | 8.2 | 4.49 | 2.71 | 5.63 | 6.49
GCTCGGAGGACAAGGTCAGGGCTTTGTCCGTAGA | -0.354 | 1.3 | -0.608 | -0.233 | 0.661 | 2.03 | -0.681 | 2.71 | -0.898 | 3.83 | 3.31 | 4.39 | 0.229 | 3.18 | 3.22 | 1.75 | 0.358 | –
AGCGAAAGGTCGAAGGTGAGTATACCCACCCGAA | 0.0438 | 2.06 | 0.39 | -0.438 | 1.16 | 2.97 | -0.17 | 4.28 | 0.406 | 3.6 | 2.44 | 4.05 | 0.876 | 5.09 | 2.04 | -0.329 | 0.312 | 2.8
CAACCTAGGTCACCGGAAGGTCAAAGTCCGCATG | 4.96 | 5.75 | 0.0174 | 0.904 | 8.27 | 6.29 | 2.96 | 7.58 | 5.02 | 5.39 | 5.77 | 8.03 | 2.46 | 7.71 | 4.63 | 3.03 | 4.09 | –
CCTTACGGGTCACTGACAGGTCATAGCATTTGGA | 3.69 | 3.99 | 0.0751 | 0.785 | 4.06 | 5.34 | 0.53 | 6.69 | 1.34 | 4.53 | 4.59 | 5.71 | 1.79 | 6.67 | 3.98 | 0.878 | 2.15 | 5.38
ATCGAAAGGTCGAAGGAGAGTATACCCACCCGAA | -0.0352 | 1.35 | 0.946 | 0.145 | 1.41 | 2.39 | 0.0516 | 3.11 | 0.728 | 3.62 | 1.98 | 3.81 | 0.774 | 3.75 | 1.76 | -0.242 | 0.458 | –
